# Measured values: PubChem BioAssay (NCI)
# About 83,000 compounds went through this panel and 20% of them were active in at least one assay; those are over-represented in the sample as a whole.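 Step 1: grow cells in 96-well plates. Step 2: add test compound at a single concentration. Step 3: incubate 48 h. Step 4: record percent growth.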 The source made the active and inactive calls. Rule for the calls: active = growth percent below 10; inactive = the rest.
# Tested on: HL-60(TB) leukemia
# Test: NCI-60 one-dose screen, 48 h (100 = growth as untreated, 0 = no growth, -100 = all killed)
# Details: 10 µM unless noted
row,SMILES,growth
1,COc1c(B(O)O)cccc1-c1nc2ccc3[nH]ncc3c2c2c1C1CCC2C1 (centres undefined),20% (inactive)
2,CCN1CCC(CCOC)(CN2c3ccccc3Sc3ccc(Cl)cc32)C1 (centres undefined),58.5% (inactive)
3,CN(C)CCN1C(=O)c2cccc3cc(N)cc(c23)C1=O,1.68% (active)
4,Cn1cc(-c2nc(-c3c[nH]c4ncc(F)cc34)cs2)c2cccnc21,103% (inactive)
5,CC(=O)c1cc2c(o1)C(=O)c1ccccc1C2=O,-36.5% (active)
6,C=C1C(=O)O[C@H]2[C@H]1CC/C(COC(=O)NCc1c[nH]c3ccc(Br)cc13)=C\CC[C@@]1(C)O[C@@H]21,-26.9% (active)
7,C=CCCCCCCCCC(=O)[O][Sn]([CH2]CCC)([CH2]CCC)[CH2]CCC,-15.1% (active)
8,Cc1nc2sccn2c1-c1csc(Nc2ccccc2Cl)n1,19.2% (inactive)
9,O=C(Nc1ncc(Cc2ccc(Cl)cc2)s1)C1=NCCCCN1,97% (inactive)
10,CCOC(=O)c1c(NC(=O)c2cccc(C(F)(F)F)c2)sc2c(CN(C)C)c(O)ccc12,16.3% (inactive)
11,c1csc(-c2c3ccc(=[N+]4CCCCC4)cc-3oc3cc(N4CCCCC4)ccc23)c1,-35.5% (active)
12,Nc1nc(N)c2c(n1)NC1(C=C(O)c3ccccc31)C1=C(N2)c2ccccc2C1=O (centres undefined),71% (inactive)
13,COc1cc(NCc2ccc3nc(N)nc(N)c3c2C)cc(OC)c1OC (tested in a mixture with another compound),25.7% (inactive)
14,Cc1sc2nc(NCCN)[nH]c(=O)c2c1C,115% (inactive)
